Where “and” joins values, the source holds several entries; their conditions need not be identical. Equal values may be shown once. Where a structure was tested more than once in an assay, its records may differ in their call. Calls of active or inactive are those of the source. Unless noted, no stated cut-off is given here; in the data, active means parasite load remaining mostly below about 12% (no sharp cut-off); inactive means mostly above about 10%.
Tests used:
[1] = liver-stage malaria parasite growth inhibition, primary screen, cell-based, HepG2, luciferase luminescence, HepG2 viability (AID 624349);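 further: 100% = mean of DMSO negative control wells on the same plate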; conditions: P. berghei liver stage in HepG2, luciferase luminescence, concentration not given here; parasite load remaining: stronger effect = lower value; viability: measured here: HepG2 viability without parasites
[2] = system: Hepatitis C virus NS3 helicase; test: HCV NS3 helicase inhibitors, primary screen, biochemical, fluorescence polarization, LOPAC1280 library (AID 687035; in the data active means inhibition above about 37%); conditions: Purified HCV NS3 helicase, Cy5-dT15 ssDNA binding fluorescence polarization; stronger effect = higher value; concentration not given here
[3] = Cy5 fluorescence quenching or enhancement artefacts, artefact control for HCV NS3 helicase inhibitor project, biochemical, LOPAC1280 (AID 687037; call rule not given here); conditions: Cy5-DNA-NS3h complex fluorescence interference counterscreen
[4] = stimulators of nuclear beta-catenin in C2C12, primary screen, imaging, WNT3A-conditioned medium, mouse C2C12, NPC library (AID 1117326; in the data active means nuclear beta-catenin stimulation mostly above about 4.2%, no sharp cut-off; inactive means mostly below about 10%); conditions: stronger effect = higher value
[5] = stimulators of insulin release from INS-1E, primary screen, cell-based, 5 mM glucose, NPC library (AID 1117329;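 active means compound raises insulin release from rat beta cells at 5 mM glucose, no numeric limit stated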); conditions: rat INS-1E insulin secretion, at 10 µM, stronger effect = higher value
[6] = growth inhibition of GSK3B-pretreated HCT116 cells – cell-based, CellTiter-Glo, 0.2 to 20 µM (AID 1117336;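 active means compounds lowering colon cancer cell viability after pretreatment blocking the GSK3B kinase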); conditions: HCT116 viability after GSK3B inhibitor, at 20 µM, stronger effect = higher value
[7] = inhibition of endothelial tube formation, primary screen, imaging, VEGF stimulated, CD31 staining, tube area, NPC library (AID 1117340;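 active means compound that reduces growth-factor-driven endothelial tube area in a mixed cell culture, no cutoff stated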); conditions: VEGF-stimulated ADSC/ECFC co-culture, at 10 µM, stronger effect = higher value
[8] = glucagon-like peptide 1 release enhancers, primary assay, NCI-H716 cell line, NPC library (AID 1117341;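 active means compound raises GLP1 secretion from the human gut endocrine cells, with no numeric limit stated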); conditions: NCI-H716 cells, at 10 µM, stronger effect = higher value
[9] = HCT116 colon cancer cell growth inhibition, primary screen, CellTiter-Glo luminescence, NPC library (AID 1117342;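 active means compounds that lower survival of HCT116 colon cancer cells in the luminescence readout, no numeric limit stated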); conditions: at 20 µM (top of the series)
[10] = CellTiter-Glo luminescent readout of SW480 viability loss, NPC library primary (AID 1117343;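 active means compounds that lower viability of the colon cancer cells in the luminescence readout, with no numeric limit stated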); conditions: CellTiter-Glo luminescence; at 20 µM (top of the series)
[11] = decreased DLD-1 cellular survival, CellTiter-Glo luminescent readout, NPC compound collection, primary HTS (AID 1117346;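 active means compounds that lower survival of DLD-1 colon cancer cells in the luminescence readout, no cutoff given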); conditions: DLD-1 viability, CellTiter-Glo luminescence; at 20 µM (top of the series)
[12] = biological target: 6-phosphogluconate dehydrogenase, decarboxylating (Homo sapiens) (UniProt P52209); test: 6PGD enzyme inhibitors, primary screen, biochemical, human, recombinant enzyme, NADPH absorbance (AID 1159550;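 active means at least 20% inhibition of 6-phosphogluconate dehydrogenase activity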); conditions: recombinant 6PGD, NADPH absorbance 341 nm; at 10 µM; stronger effect = higher value
Chain of 6-phosphogluconate dehydrogenase, decarboxylating (Homo sapiens) (P52209 whole entry, looked up): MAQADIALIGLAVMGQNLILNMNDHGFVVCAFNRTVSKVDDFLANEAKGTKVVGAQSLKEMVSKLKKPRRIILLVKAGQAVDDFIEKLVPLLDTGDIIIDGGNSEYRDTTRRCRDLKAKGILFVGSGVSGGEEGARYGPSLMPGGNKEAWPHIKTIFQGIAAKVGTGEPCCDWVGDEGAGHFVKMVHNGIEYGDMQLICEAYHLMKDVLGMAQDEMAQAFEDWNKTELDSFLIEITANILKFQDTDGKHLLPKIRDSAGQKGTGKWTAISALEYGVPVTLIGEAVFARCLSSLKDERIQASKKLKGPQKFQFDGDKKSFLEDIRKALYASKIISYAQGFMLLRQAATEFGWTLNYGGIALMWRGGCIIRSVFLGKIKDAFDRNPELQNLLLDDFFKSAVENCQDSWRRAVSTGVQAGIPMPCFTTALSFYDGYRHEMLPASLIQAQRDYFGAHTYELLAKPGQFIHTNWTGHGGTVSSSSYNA

SMILES	parasite load remaining [1]	viability [1]	inhibition [2]	fluorescence ratio (interference) [3]	nuclear beta-catenin stimulation ([4]; at 10 µM)	nuclear beta-catenin stimulation ([4]; stimulation, at 2 µM) [%]	insulin secretion stimulation [5]	viability decrease [6]	tube area decrease [7]	GLP1 secretion stimulation [8]	inhibition of viability [9]	viability decrease (inhibition) [10]	viability decrease (inhibition) [11]	inhibition [12]
C[n+]1cc2c3c(ccc2c2ccc4cc5c(cc4c21)OCO5)OCO3	-0.155% (inactive) and -0.085% (inactive)	0.535% and 0%	-2% (inactive)	1 (inactive)	32.4% (inactive)	1.3	-3.7% (inactive)	99.8% (active)	104% (active)	27.5% (active)	102% (active)	141% (active)	105% (active)	11.1% (inactive)
O=C(Nc1ccc([N+](=O)[O-])cc1Cl)c1cc(Cl)ccc1O	-1.67% (inactive) and -1.04% (inactive) and -2.1% (inactive)	26.1% and 53.7% and 67.1%	-2% (inactive)	1 (inactive)	56.2% (active)	33.1	-1.7% (inactive)	99.7% (active)	103% (active)	3.3% (inactive)	107% (active)	120% (active)	102% (active)	9.61% (inactive)
CC(C)N=C(N)/N=C(\N)Nc1ccc(Cl)cc1	38.3% (inactive) and -0.12% (active)	66.1% and 93.4%	–	–	1.1% (inactive)	0.3	-3.1% (inactive)	14.7% (inactive)	1.9% (inactive)	5.1% (inactive)	13.5% (inactive)	67.6% (active)	27.1% (inactive)	2.42% (inactive)
Cn1c([N+](=O)[O-])cnc1COC(N)=O	74.3% (inactive) and 117% (inactive) and 35.4% (inactive)	101% and 70.6% and 91.7%	–	–	0.1% (inactive)	0.6	-4.5% (inactive)	-8.4% (inactive)	6.2% (inactive)	0.7% (inactive)	-2.4% (inactive)	-4.9% (inactive)	-13.8% (inactive)	-20.2% (inactive)
CN(C)CCOC(=O)COc1ccc(Cl)cc1	72.9% (inactive) and 143% (inactive)	96.7% and 93.9%	0% (inactive)	1 (inactive)	-0.6% (inactive)	1	1.2% (inactive)	-0.8% (inactive)	-34.4% (inactive)	1.2% (inactive)	7.1% (inactive)	-16% (inactive)	-7.4% (inactive)	17.7% (inactive)
Cc1ccc(C(=O)Nc2ccc(S(=O)(=O)O)c3cc(S(=O)(=O)O)cc(S(=O)(=O)O)c23)cc1NC(=O)c1cccc(NC(=O)Nc2cccc(C(=O)Nc3cc(C(=O)Nc4ccc(S(=O)(=O)O)c5cc(S(=O)(=O)O)cc(S(=O)(=O)O)c45)ccc3C)c2)c1	42.8% (inactive) and 57% (inactive)	89.5% and 106%	96% (active)	1 (inactive)	-3.6% (inactive)	-0.5	1.6% (inactive)	-23.9% (inactive)	6% (inactive)	36.3% (active)	-17.7% (inactive)	-22.7% (inactive)	8.3% (inactive)	27.5% (active)
Cc1oncc1C(=O)Nc1ccc(C(F)(F)F)cc1	174% (inactive) and 159% (inactive) and 30% (inactive)	94.2% and 84.7% and 88.5%	-2% (inactive)	1 (inactive)	15.4% (inactive)	3.9	-1.5% (inactive)	40% (inactive)	32% (inactive)	9% (inactive)	38.7% (inactive)	39.1% (inactive)	22% (inactive)	-7% (inactive)
COC(=O)Nc1nc2ccc(S(=O)c3ccccc3)cc2[nH]1 (centres undefined)	162% (inactive) and 87.1% (inactive) and 49.8% (inactive)	85.8% and 93.1% and 68.5%	–	–	57.7% (active)	58.1	-2.4% (inactive)	93.5% (active)	110% (active)	8% (inactive)	92.2% (active)	96% (active)	88% (active)	17.4% (inactive)
CCN(CC)CCOC(=O)C(c1ccccc1)C1CCCCC1 (centres undefined)	67.5% (inactive) and 28.1% (inactive)	92.4% and 69.7%	–	–	5% (inactive)	0.5	18.2% (inactive)	-99.4% (inactive)	14.5% (inactive)	2.9% (inactive)	25% (inactive)	36.2% (inactive)	48.4% (inactive)	9.92% (inactive)
C=CC(N)CCC(=O)O (centres undefined)	117% (inactive) and 83.3% (inactive) and 20.7% (inactive)	112% and 77.9% and 99.3%	0% (inactive)	1 (inactive)	1.7% (inactive)	0.5	1.4% (inactive)	-25.5% (inactive)	-14.9% (inactive)	-0.9% (inactive)	10.9% (inactive)	-15.3% (inactive)	-6.8% (inactive)	-0.693% (inactive)
NC[C@H]1O[C@H](O[C@H]2[C@H](O)[C@@H](O[C@H]3O[C@H](CO)[C@@H](O)[C@H](N)[C@H]3O)[C@H](N)C[C@@H]2N)[C@H](N)[C@@H](O)[C@@H]1O	95.5% (inactive) and 56.4% (inactive)	69.4% and 85.5%	–	–	0.8% (inactive)	-1.6	-0.7% (inactive)	-7.8% (inactive)	-8.4% (inactive)	1.5% (inactive)	9.9% (inactive)	6.5% (inactive)	-1.7% (inactive)	5.79% (inactive)
